40 compounds from PubChem BioAssay (EPA / NIEHS) can be followed below.

Calls of active or inactive are those of the source. How the source made its calls: active means hit-call score of the fitted dose curve at least 0.9, where 1 is the maximum; inactive means score below 0.9.

Read-out in this experiment: ATP-citrate lyase (ACLY), ACLY (gene 47)
In words: LTEA_HepaRG_ACLY: Life Technologies and Expression Analysis (LTEA) Assay for ATP-citrate lyase (ACLY) using HepaRG (AID 2283466). The following applies: mRNA level, 48 h; actives raise or lower the signal. The protocol:
LTEA_HepaRG is a cell based, multiplexed-readout assay that uses HepaRG, a human liver cell line, with measurements taken at 48 hours after chemical dosing on a 96-well plate.LTEA_HepaRG_ACLY is one of 102 assay component(s) measured in the LTEA HepaRG cell culture assay. It is a marker of Steatosis.Data from the assay component LTEA_HepaRG_ACLY was analyzed into 1 endpoint. This assay endpoint, LTEA_HepaRG_ACLY, was analyzed with bidirectional fitting relative to DMSO as the negative control and baseline of activity. Using a type of inducible reporter, measures of mRNA induction for gain or loss-of-signal activity can be used to understand regulation of transcription factor activity. To generalize the intended target to other relatable targets, this assay endpoint is annotated to the lyase intended target family, where the subfamily is steatosis.
A total of 1060 chemcials from the ToxCast library were tested in eight-point concentration-response experiments. Cell culture and cytotoxicity assays were conducted at Thermo Fisher Scientific's Custom Services facility (Madison, WI). A single lot of human HepaRG cells (Thermo Fisher Scientific, Frederick, MD) was used for the cell culture experiments. 96-well format collagen type I coated plates of human HepaRG cells were prepared using established methods. Briefly, cryopreserved HepaRG cells were thawed, plated at a density of approximately 100,000 cells/well in HepaRG Thaw, Plate, and General Purpose media (HPRG770, Thermo Fisher Scientific), and incubated for 48 hours. 0.5% DMSO was selected as vehicle control to balance the requisite need of DMSO in HepaRG cultures to maintain differentiation (for example, baseline metabolism, proportions of hepatocytes vs. cholangiocytes), while enabling further hepatic receptor pathway activation (for example, PXR and CAR) in response to chemical exposure. 48 hours after plating, the culture medium was replaced with HepaRG Serum-Free Incudtion Media. Cells were exposed to each test chemical in duplicate and maintained in CO2 incubators for another 48 hours. Chemical plates were thawed to room temperature and 200x concentrations of treatment groups were prepared. 8-point conentration-reponse curves were made with the highest exposure at 100 uM, followed by half-log dilutions, all in 0.5% DMSO. Each test plate contained variouse controls, induction positive controls (1mM phenobarbital), cytotoxicity positive controls ([…] aflatoxin B1), vehicle controls (0.5% DMSO), and total lysis controls (0.5% DMSO). Cell morphology images were taken using an Essen IncuCyte FLR automated microscope, with six 96-well plates imaged in about 24 minutes. Images were captured and exported and JPEG files. Spent culture media was transfered to black-well plates for the LDH assay, and remaining media was sorted at -80 C for later use. Cells were treated with RLT buffer and frozen until shipped for gene expression analysis. Total RNA was isolated from the cell suspension in 75 uL of Buffer RLT (Qiagen, Germantown, MD 20874) by Quintiles/Expression Analysis (Durham, NC) using a custom isolation procedure. Total RNA from each plate well was transferred to a preamplification plate. Fluidigm's 96.96 Dynamic ArrayTM (Fluidigm, Amsterdam, the Netherlands) technology was used for gene expression analyses by quantitative reverse transcription polymerase chain reaction (qRT-PCR, performed by Quintiles/Expression Analysis, Durham, NC)89. Standard TaqManTM Assays (Applied Biosystems/ThermoFisher Scientific, Foster City, CA) were used to assess the expression of 93 genes selected based on their selectivity and sensitivity to important hepatic receptors known to be modulated by environmental chemicals; importance in human hepatocyte functionality; and hepatotoxicity. […]
Turning to `CCCCc1nc2cccnc2n1Cc1ccc(-c2ccccc2-c2nnn[nH]2)cc1`, the compound was classed as inactive.
The same measure, in the same setting: the entry for `CCCCOC(=O)CCCCC(=O)OCCCC` is “inactive”.
For `CN(C)C(=O)NC1(c2ccccc2)CCN(CC[C@@]2(c3ccc(F)c(F)c3)CN(C(=O)c3ccccc3)CCO2)CC1`, the AC50 was 47 µM (active).
For the compound `CN(C)C(=O)NC1(c2ccccc2)CCN(CCC[C@]2(c3ccc(Cl)c(Cl)c3)CCCN(C(=O)c3ccccc3)C2)CC1`, the outcome was inactive.
Still for that read-out and setting: the entry for `O=C(O)c1cccnc1` is “inactive”.
`CCc1nc(N)nc(N)c1-c1ccc(Cl)cc1`: the half-maximal activity concentration (AC50) was 80.4 µM (active).
As to `CC(=O)OC1CC(C)OC(C)O1` (stereo not given), the outcome was inactive.
On the same count and under the same terms, next, `Cc1cc(SC2=C(O)C[C@@](CCc3ccc(N)cc3)(C(C)C)OC2=O)c(C(C)(C)C)cc1CO`: “inactive”; `NC1CCCCC1`: “inactive”.
`NC(=Nc1ccccc1)Nc1ccccc1`: the result was inactive.
As to `O=C(Oc1ccccc1)c1cccc(C(=O)Oc2ccccc2)c1`, the outcome was inactive.
In the case of `CC(=O)[C@@]1(O)CC[C@H]2[C@@H]3CCC4=CC(=O)CC[C@]4(C)[C@H]3CC[C@@]21C`, the AC50 is 39.6 µM (active).
Regarding `Cc1cc(Cc2ccc(N)c(C)c2)ccc1N`, the outcome was inactive.
Still for that read-out and setting: the entry for `CC(=O)OCC(COC(C)=O)OC(C)=O` is “inactive”; for `O=C(NS(=O)(=O)/C=C/c1cccs1)c1ccc(F)cc1Br` it is “inactive”.
Take `O=NO`: the compound was called inactive.
As for `Cc1cn([C@H]2C=C[C@@H](CO)O2)c(=O)[nH]c1=O`, the compound was called inactive.
With `O=[Si]=O`, the outcome was inactive.
The same measure, in the same setting: the entry for `COC(=O)CCCC(=O)OC` is “inactive”.
On to `CC(C)OC(=O)C(C)(C)Oc1ccc(C(=O)c2ccc(Cl)cc2)cc1`, for which the compound was classed as inactive.
Same read-out and setting: next, `O=C(O)CC(O)(CC(=O)O)C(=O)O`: “inactive”; `NC=O`: “inactive”.
`CC(C)NCC(O)c1ccc(O)c(O)c1` (stereo not given): the AC50 is 0.182 µM (active).
On the same count and under the same terms, next, `O=C(N[C@@H](c1ccccc1)[C@@H]1CCCCN1)c1cccc(C(F)(F)F)c1Cl`: 11.4 µM (active).
For the compound `CC1=C(C)S(=O)(=O)CCS1(=O)=O`, the outcome was inactive.
As for `CC(C)c1cccc(C(C)C)c1NC(=O)NS(=O)(=O)c1cc(C(C)(C)O)co1`, the call was inactive.
Consider `CS(=O)(=O)c1ccc([C@@H](C[C@H]2CCC(=O)C2)C(=O)Nc2cnccn2)cc1Cl`, for which the result was inactive.
Same read-out and setting: next, `CN(C)CCCN(C)CCCN(C)C`: “inactive”; `C=CCCCCCCCCCCCC`: “inactive”; `CCCCCCCCCCCCCCOS(=O)(=O)O`: “inactive”.
Still for that read-out and setting: next, `CCCC[C@H]1CN(CC2CCOCC2)C(=O)OC12CCN(C1(C)CCN(C(=O)c3c(C)ncnc3C)CC1)CC2`: “inactive”; `S=c1[nH]c2ccccc2s1`: “inactive”; `CC(N)=O`: “inactive”.
On to `CC(COCC(C)OC(=O)c1ccccc1)OC(=O)c1ccccc1` (stereo not given), for which the result was inactive.
`COc1ccc(C(=O)Nc2nc3ccccc3c(NCc3ccccc3)c2C#N)cc1`: the AC50 was 16.5 µM (active).
For `C/C=C/C=C/C(=O)O`, the outcome was inactive.
For the compound `C=CCc1ccc(OC)c(OC)c1`, the compound was classed as inactive.
On the same count and under the same terms, the entry for `C#CC(O)C(CC)CCCC` (stereo not given) is “inactive”; for `CC(C)c1cccc(C(C)C)c1` it is “inactive”; for `O=C1CCCCC1` it is “inactive”.

Usually AC50 stands for the concentration giving half of the maximal activity seen.
